Screening results from PubChem.
PLK1 PBD block: inhibitors of human PLK1 polo-box domain binding. Plk1 PBD binding of FITC phosphopeptide, fluorescence polarization. P53350. 2.8% of 360,000 active. AID 720504. Potency, µM, inactives show max response, negative = inhibition, most hits filed as inhibitors; note: series mostly up to about 57 µM; nearly all actives have a fitted effect of over 65% in size
VDR inh: vitamin D3 receptor (human) inhibition; P11473; VDR-SRC2-3 peptide fluorescence polarization, 2 h; Potency, µM, without a hit: max response, negative = inhibition, actives largely listed as inhibitors; 0.93% of 400,000 active
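Fluorescence polarization assay measuring small-molecule disruption of VDR binding to the coregulator peptide SRC2-3. Compounds were pin-transferred (23 nl) into the reagent mix and incubated 2 h at room temperature before reading.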
DT40 TDP1 CPT: DT40-hTDP1 cell growth loss with CPT; chicken DT40 Tdp1-/-;hTDP1 cells + 20 nM CPT, ATP luminescence, 48 h; Potency, µM (doses to about 46.2 µM), inactives show at the highest dose activity change, negative = growth inhibition, hits mostly inhibitors; 12% of 420,000 active; AID 686979; note: nearly all actives have a fitted effect of over 55% in size
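Chicken DT40 Tdp1-/- cells stably complemented with human TDP1 were seeded at 400 cells/well in medium containing 20 nM camptothecin, exposed to pin-transferred compounds, and grown at 37 °C for at least 48 hr. Viability was read as ATP luminescence.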
KAT2A inh: inhibitors of human GCN5L2 histone acetyltransferase; AID 504327; 0.21% of 390,000 active; GCN5L2 HAT assay, ThioGlo1 CoA-SH fluorescence; Potency, µM (series often up to 58.9 µM), for inactives: at the highest dose activity change, negative = inhibition, usual class: inhibitors; Q92830
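Fluorescence readout, Ex340nm/Em540nm: ThioGlo1 (50uM final) reacts with free CoA thiol released as 20nM GCN5L2 acetylates H3(1-25) peptide (75uM) using acetyl-CoA (70uM). Compound and enzyme sat 15 min beforehand; 20 min room-temperature reaction.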
TDP1 cell noCPT: qHTS for Inhibitors of human tyrosyl-DNA phosphodiesterase 1 (TDP1): qHTS in cells in absence of CPT. Potency, µM (top dose mostly 46.2 µM), for the others: at the top dose activity change, negative = growth inhibition, actives largely listed as inhibitors. 15% of 420,000 active. AID 686978, 2013. DT40 Tdp1-/- hTDP1 cells, no CPT, ATP luminescence, 48 h; note: nearly all actives have a fitted effect of over 55% in size
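No-CPT arm: Tdp1-/-;hTDP1 DT40 cells (400/well) plus compounds, incubated ≥48 hr at 37 °C. Readout CellTiter-Glo luminescence.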
TDP1 block: inhibitors of human tyrosyl-DNA phosphodiesterase TDP1 | recombinant TDP1, AlphaScreen DNA substrate cleavage | Potency, µM (titrated, usually from 130 µM), for the others: at the highest dose activity change, negative = inhibition, hits mostly inhibitors | 0.28% of 350,000 active | AID 485290; note: nearly all actives have a fitted effect of over 40% in size
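Recombinant E. coli-expressed Tdp1 (1 nM) preincubated with compound 15 min at RT, then 5'-biotin/3'-phosphotyrosine-FITC DNA substrate (15 nM) added for 5 min. AlphaScreen beads (10 ug/ml) added, 10 min RT; tyrosine-FITC cleavage read as signal loss.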
Numbers without * were called inactive; ? = inconclusive; · = no result given; [ ] = dose if it differs, or a comment. The list is not random: actives were taken first. Their share in the collection is about 18%. Calls come from the whole dose curve; as a rule, active = well fitted curve in the direction sought with a large enough effect; inconclusive = small, poorly fitted or top-dose-only effect, or another doubt; inactive = no such curve, though single readings can be large; an effect the other way counts as inactive or inconclusive. % is set by controls: 0 for no effect and ±100 for the full control effect; potency is the fitted concentration of half-maximal effect.

SMILES	PLK1 PBD block	VDR inh	DT40 TDP1 CPT	KAT2A inh	TDP1 cell noCPT	TDP1 block
COc1cccc(Nc2ncnc3ccc(Br)cc23)c1	-8.1%	·	?	·	20.6µM*	·
O=C(c1ccc2c(c1)CCN2S(=O)(=O)c1ccccc1)N1CCN(c2ccc(F)cc2)CC1	-14.0%	-4.9%	23.1µM*	-16.9%	14.6µM*	5.9%
COc1ccc(-c2csc3ncnc(Nc4ccc(OC)c(OC)c4)c23)cc1	·	11.4%	?	32.3%	8.2µM*	-6.2%
CN(C)c1ncc2nc(-c3cccs3)c(=O)n(C)c2n1	·	-1.2%	-1.6%	-8.3%	18.0%	·
Cc1cc(OCC(=O)NC(C)c2ccccc2)ccc1[N+](=O)[O-] (stereo not drawn)	-20.6%	21.9%	18.4µM*	-4.2%	16.4µM*	0.0%
COC(=O)C1=C(C)N(Cc2ccccc2)C(=NCCCCO)N[C@H]1CCc1ccccc1	-5.4%	-8.7%	?	-2.7%	16.4µM*	·
C=C(C)Cn1c2ccc(NC(=O)CCc3cccc(Cl)c3)cc2c(=O)n1C	-1.7%	·	18.4µM*	·	14.6µM*	·
OC(c1ccccc1)c1nc2ccccc2s1 (stereo not drawn)	11.9µM*	-8.4%	23.1µM*	-2.8%	?	4.0%
CC(=O)c1cc2c(cc1NS(=O)(=O)c1ccc(C)cc1)OCCO2	-9.9%	7.7%	23.1µM*	3.3%	20.6µM*	0.0%
CCOc1ccc(NC(=O)Cn2nnc(-c3ccccc3NC(=O)CC)n2)cc1	1.1%	-6.4%	?	-4.5%	16.4µM*	-2.1%
CCCn1c(SCc2nc(-c3ccc(OC)c(OC)c3)no2)nnc1-c1ccccc1	·	13.4%	?	-0.1%	18.4µM*	1.2%
CC1=NN(C(N)=S)C(=O)C1N=Nc1ccc(Cl)cc1 (stereo not drawn)	13.4µM*	?	0.517µM*	-12.8%	1.46µM*	7.1%
COc1cc(OC)c(NC(=O)CCc2c(C)nc3c4c(C)cc(C)nc4nn3c2C)cc1Cl	·	5.1%	-17.9%	-6.8%	-20.8%	-2.5%
OCC#Cc1ncc(C(F)(F)F)cc1Cl	5.0%	-17.9%	5.17µM*	-5.1%	7.31µM*	0.0%
O=C(NCC(c1cccs1)S(=O)(=O)c1cccs1)c1ccc(Cl)cc1 (stereo not drawn)	·	9.3%	?	-19.2%	18.4µM*	7.8%
Cn1nc(-c2ccc(C(=O)N3CCN(Cc4ccccc4)CC3)cc2)c2ccccc2c1=O	0.8%	-0.7%	23.1µM*	-1.4%	18.4µM*	5.3%
CC(C)Cn1c(N)c(C(=O)COC(=O)c2ccc(O)cc2O)c(=O)n(C)c1=O	-10.3%	?	?	0.5%	25.9µM*	·
O=C(Nc1ccncc1)c1cnn2c1NC(=C1CC1)C=C2C(F)F	·	·	10µM*	·	11.2µM*	·
CCCC(=O)Nc1cc(-c2nc3cccnc3s2)ccc1C	·	10.7%	-9.2%	-23.6%	-24.2%	6.5%
O=C(Nc1cc(S(=O)(=O)N2CCOCC2)ccc1O)c1ccc(NS(=O)(=O)c2ccc(Cl)s2)cc1	?	-23.1%	7.8%	-8.7%	-17.8%	3.0%
Cn1c(=O)n(Cc2ccc(Cl)cc2)c2ccccc21	-9.4%	-5.8%	-24.5%	-1.8%	-2.9%	4.9%
O=[N+]([O-])c1ccc(S(=O)(=O)c2ccccc2)nc1	5.32µM*	39.8µM*	0.517µM*	47.4%	0.92µM*	·
CCOc1ccc(C(=O)Nc2cccc(-c3ccc(N4CCOCC4)nn3)c2)cc1OCC	-4.7%	15.9%	?	-5.2%	10.3µM*	·
CC(C)c1onc(C(=O)NC2CCCCC2)c1[N+](=O)[O-]	5.6%	12.6%	20.6µM*	-0.2%	20.6µM*	1.1%
Cc1ccc(CN2C(=O)C3(c4ccccc42)N(c2ccc(C)c(Cl)c2)C(=O)CS3(=O)=O)cc1 (stereo not drawn)	·	6.5%	?	0.2%	?	1.8%
SMILES	PLK1 PBD block	VDR inh	DT40 TDP1 CPT	KAT2A inh	TDP1 cell noCPT	TDP1 block
O=[N+]([O-])c1cccc2c(Br)[nH]nc12	·	-3.4%	31.6µM*	?	?	10.4%[56.1 µM]
Cc1cc(C(=O)CSc2nc3ccccc3c(=O)n2C)c(C)n1CC1CCCO1 (stereo not drawn)	·	·	·	-1.2%	·	2.4%
CC(=O)OC1COC(N2CCc3cc(Br)c([N+](=O)[O-])cc32)C(OC(C)=O)C1OC(C)=O (stereo not drawn)	-0.3%	-2.4%	?	0.6%	?	5.9%
COc1cc(C(C)=O)ccc1OCC(=O)Nc1ccc(S(=O)(=O)N2CCCCC2)cc1	2.9%	·	-95.4%	·	0.461µM*	·
CCCOc1ccc(C(=O)C(CN2CCOCC2)c2ccccc2)cc1 (stereo not drawn)	-5.0%	-26.8%	13µM*	-3.0%	8.2µM*	2.2%
COC(=O)c1ccc(NC(=O)CCc2c(C)nc3c(-c4ccccc4)c(C)nn3c2C)cc1	·	-14.2%	?	-3.2%	?	-1.2%
Cc1cc(C)cc(OCC(=O)N/N=C/c2ccc([N+](=O)[O-])o2)c1	-8.1%	-15.2%	-89.0%	-16.6%	?	-2.3%
CC(C)N(C(=O)N1CCN(c2ccnc3cc(Cl)ccc23)CC1)C(C)C	5.4%	-2.1%	11.6µM*	-2.3%	9.2µM*	·
CN(C)c1ccc(C(=O)N2CCCC(Cn3cc(C(=O)N4CCCC4)nn3)C2)cc1 (stereo not drawn)	·	·	0.9%	·	-11.2%	·
Cc1oncc1C(=O)N1CCCC(CO)(Cc2ccc(F)cc2F)C1 (stereo not drawn)	-0.5%	-0.6%	6.6%	-4.2%	-21.0%	1.4%
S=C(Cc1cccnc1)N1CCOCC1	23.8µM*	?	?	-9.8%	?	1.2%
COc1ccc(OC)c(-c2cc(Cl)c3c(c2)CC(CNC(=O)/C=C/c2ccccn2)O3)c1 (stereo not drawn)	·	·	2.6%[9.04 µM]	·	-10.8%	·
COc1ccc(NC(=O)N(CCC(C)C)C(C)c2cccs2)c(OC)c1 (stereo not drawn)	·	10.0%	?	-11.5%	18.4µM*	10.4%
C/C(=C\c1ccc(F)cc1)C(=O)c1c(C)cc(C)[nH]c1=O	-18.2%	5.3%	-9.1%	-0.7%	?	·
